Assay results as given in the supplement of paper PMC10933113.
Where a name gives a salt, the structure may show the parent alone. ± gives the uncertainty stated by the source.

These compounds were tested on THP-1 (assay: CD86 surface expression induction over DMSO control (% over DMSO); higher = stronger dendritic cell activation). Settings: exposure time: 24 h.
Experimental: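 hCLAT-like CD54 and CD86 surface expression on THP1 cells after 24 h exposure at a single concentration (highest non-cytotoxic concentration, or 100-200 µM if not cytotoxic). Flow cytometry (iQue) was run on 5,000 live cells.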

Row | SMILES | CD86 surface expression induction
1 | O=c1[nH]sc2cc(Cl)ccc12 [Ticlatone] (10 µM) | -7.52 ± 22
2 | O=[N+]([O-])c1cc(N(CCO)CCO)ccc1NCCO (200 µM) | -7.47 ± 11
3 | CCCCCCCC/C=C\CCCCCCCC(=O)N(C)CC(=O)O [Oleyl sarcosine] (100 µM) | -14.4 ± 36
4 | CCCCCCCCCCCC(=O)NCCCN(C)C [N-[3-(Dimethylamino)propyl]dodecanamide] (200 µM) | 43.4 ± 63
5 | Clc1ccc2c(c1)Nc1ccccc1S2 [2-Chlorophenothiazine] (100 µM) | -11 ± 14
6 | COc1cc(Nc2c(C#N)cnc3cc(OCCCN4CCN(C)CC4)c(OC)cc23)c(Cl)cc1Cl [Bosutinib] (100 µM) | 5.12 ± 41
7 | O=C1c2cccc(O)c2C(=O)c2c(O)cccc21 [Danthron] (100 µM) | 6.93 ± 0.81
8 | COC(=O)Nc1nc2ccc(C(=O)C3CC3)cc2[nH]1 [Cyclobendazole] (100 µM) | 7.71 ± 16
9 | CC(C)(C)OC(=O)c1ccc(O)cc1 [tert-Butyl 4-hydroxybenzoate] (100 µM) | -2.42 ± 14
10 | Cc1ccc(N)cc1O [5-Amino-2-methylphenol] (200 µM) | -0.96 ± 6.3
11 | O=C(Nc1ccccc1)c1cc([N+](=O)[O-])ccc1Cl [2-Chloro-5-nitro-N-phenylbenzamide] (200 µM) | 31.1 ± 7.1
12 | O=c1n(CC2CO2)c(=O)n(CC2CO2)c(=O)n1CC1CO1 (stereo not given) [Triglycidyl isocyanurate] (10 µM) | 0.85 ± 1.2
13 | CC(C(=O)O)c1ccc(/C=C2\CCCCC2=O)cc1 (stereo not given) [Pelubiprofen] (100 µM) | -4.77 ± 4.1
14 | CC(C)(C)c1ccc(S)cc1 [4-tert-Butylbenzenethiol] (200 µM) | 12.9 ± 21
15 | COc1cccc2c1C(=O)c1c(O)c3c(c(O)c1C2=O)C[C@@](O)(C(=O)CO)C[C@@H]3O[C@H]1C[C@H](N)[C@H](O[C@@H]2CCCCO2)[C@H](C)O1 [Pirarubicin*] (10 µM) | 324 ± 3.3
16 | CCCCCCCCCCC=CC1CC(=O)OC1=O (stereo not given) [3-(Dodecenyl)dihydro-2,5-furandione] (200 µM) | -8.58 ± 3
17 | O=C(CS)Nc1ccccc1 [Thioglycolic acid anilide] (300 µM) | 34.4 ± 2
18 | C=C1CC[C@H](O)C/C1=C/C=C1\CCC[C@]2(C)[C@@H]([C@H](C)/C=C/[C@H](C)C(C)C)CC[C@@H]12 [Ergocalciferol*] (100 µM) | 74 ± 130
19 | Nc1ccccc1N [1,2-Phenylenediamine*] (200 µM) | 88.8 ± 49
20 | Nc1ccc(/N=N/c2ccccc2)c(N)n1 [Phenazopyridine hydrochloride] (100 µM) | -8.42 ± 5.7

Row | SMILES | CD86 surface expression induction
21 | CCCCCCCCCCCCN(CCO)CCO [Lauryldiethanolamine] (10 µM) | -16.1 ± 0.72
22 | C=C(C)C(=O)Nc1ccc(Cl)c(Cl)c1 [Chloranocryl] (100 µM) | -22.2 ± 23
23 | CCCCNC(=S)NCCCC [N,N'-Dibutylthiourea] (10 µM) | -9.37 ± 9.2
24 | Cc1ccc(O)c(-n2nc3ccccc3n2)c1 [2-(2H-Benzotriazol-2-yl)-4-methylphenol] (100 µM) | -18.9 ± 28
25 | CCC(=O)C=Cc1ccc(OC)cc1 [1-(4-Methoxyphenyl)-1-pentene-3-one] (200 µM) | 6.83 ± 10
26 | CN(C)c1ccc(SC#N)cc1 [4-(Dimethylamino)phenylthiocyanate] (10 µM) | -14.3 ± 7
27 | NC(=O)N/N=C/c1ccc([N+](=O)[O-])o1 [Nitrofurazone] (200 µM) | 5.94 ± 3.7
28 | N=C1C=CC(=C(c2ccc(N)cc2)c2ccc(N)cc2)C=C1 [C.I. Basic Red 9 monohydrochloride] (10 µM) | -3.84 ± 5
29 | Nc1nnc(-c2ccc([N+](=O)[O-])o2)o1 [2-Amino-5-(5-nitro-2-furyl)-1,3,4-oxadiazole] (10 µM) | -2.6 ± 2.1
30 | COc1cc(C(C)(C)C)c(O)c(C(C)(C)C)c1 [2,6-Di-tert-butyl-4-methoxyphenol] (200 µM) | 18.9 ± 43
31 | C=CCOC(Cn1ccnc1)c1ccc(Cl)cc1Cl (stereo not given) [Imazalil sulfate] (100 µM) | 16.4 ± 4.3
32 | O=C1c2cccc(O)c2C(=O)c2c(O)cc(CO)cc21 [Aloe-emodin] (100 µM) | 4.61 ± 9.4
33 | c1ccc2[nH]c(-c3cscn3)nc2c1 [Thiabendazole] (100 µM) | 6.44 ± 20
34 | CCN(CC)CCOc1ccc2c(c1)C(=O)c1cc(OCCN(CC)CC)ccc1-2 [Tilorone] (200 µM) | 58 ± 31
35 | CC(C)NC(=O)c1ccc(C=O)cc1 [N-isopropyl-4-formylbenzamide] (100 µM) | -3.04 ± 5.2
36 | CC(C)(C)c1cc(O)ccc1O [tert-Butylhydroquinone] (100 µM) | 66.8 ± 57
37 | NC(=S)NC(N)=S [2,4-Dithiobiuret] (200 µM) | 26.6 ± 0.3
38 | CC(C)=CCC/C(C)=C\CO [(2Z)-3,7-Dimethylocta-2,6-dien-1-ol] (200 µM) | 6.83 ± 19
39 | COc1ccc(-c2cc(=S)ss2)cc1 [Anethole trithione] (100 µM) | -4.63 ± 2.6
40 | Oc1ccc2ccccc2c1N=Nc1ccccc1 [C.I. Solvent Yellow 14] (200 µM) | 3.18 ± 3.5
